From PubChem BioAssay (Tox21)
Several values for one entry are separate records, joined by “and”; a condition that tells them apart may be missing. Identical values can stand only once. Inconclusive results are not listed. Activity calls are given as the source filed them. Calls follow the shape of the dose curve; as a rule, active = well fitted activation curve with a large enough effect in the repeat runs; inconclusive = weak or mixed curves; inactive = no such curve, though single readings can be large or run the other way.

target: Nuclear receptor subfamily 1 group I member 2 (Rattus norvegicus) (UniProt Q9R1A7); assay: Rat pregnane X receptor (rPXR) activation by small molecules, qHTS assay (AID 1346983); conditions: rPXR luciferase reporter cells, One-Glo luminescence, 24 h; max activation: active compounds read high; also: nearly all actives have a fitted effect of over 20% in size
Sequence (Q9R1A7 whole entry, looked up): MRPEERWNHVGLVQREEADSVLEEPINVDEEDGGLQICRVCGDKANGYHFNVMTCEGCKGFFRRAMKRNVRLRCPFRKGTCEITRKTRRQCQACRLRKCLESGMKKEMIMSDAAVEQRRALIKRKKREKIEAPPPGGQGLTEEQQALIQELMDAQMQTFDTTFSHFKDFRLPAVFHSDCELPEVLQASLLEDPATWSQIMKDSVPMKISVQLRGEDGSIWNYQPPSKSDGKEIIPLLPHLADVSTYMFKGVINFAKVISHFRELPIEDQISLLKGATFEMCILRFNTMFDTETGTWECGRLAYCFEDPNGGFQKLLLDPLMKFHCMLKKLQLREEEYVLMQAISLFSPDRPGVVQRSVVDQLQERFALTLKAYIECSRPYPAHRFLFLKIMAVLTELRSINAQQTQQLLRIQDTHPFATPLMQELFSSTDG
Procedure, shortened: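 Cell-based rPXR activation assay: rPXR cells, 2,000 per well, rested 5hr at 37 C, then exposed to compounds in DMSO for 24 hr at 37 C. Luciferase activity read by One-Glo luminescence after 30 min at room temperature.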
% is scaled to controls: 0 for no effect and ±100 for the full control effect; potency is read from the fitted curve at half-maximal effect.

| Compound | max activation | Potency |
| --- | --- | --- |
| CS(=O)(=O)c1ccc([C@@H](O)[C@@H](CF)NC(=O)C(Cl)Cl)cc1 | -1.93% (inactive) |  |
| C=CC(C)(O)CC/C=C(\C)CCC=C(C)C (centres undefined) | 3.74% (inactive) |  |
| Cc1cc(NS(=O)(=O)c2ccc(N)cc2)nc(C)n1 | 1.05% (inactive) |  |
| CCC(=O)O[C@]1(C(=O)SCF)[C@H](C)C[C@H]2[C@@H]3C[C@H](F)C4=CC(=O)C=C[C@]4(C)[C@@]3(F)[C@@H](O)C[C@@]21C |  | 1580 nM (active) |
| FC(F)(F)C(F)(F)C(F)(F)C(F)(F)C(F)(F)C(F)(F)C(F)(F)C(F)(F)Br | -2.79% (inactive) |  |
| CCN(CC)CC1CCCCN1CC(=O)N1c2ccccc2C(=O)Nc2cccnc21 (centres undefined) | -0.899% (inactive) |  |
| CCN[C@H]1CN(CCCOC)S(=O)(=O)c2sc(S(N)(=O)=O)cc21 | -3.62% (inactive) |  |
| CCCN(CCC)C(=O)C(CCC(=O)O)NC(=O)c1ccccc1 (centres undefined) | 0.444% (inactive) |  |
| CCCCN1C[C@H](O)[C@@H](O)[C@H](O)[C@H]1CO | -1.78% (inactive) |  |
| C[C@@H]1CN(c2c(F)c(N)c3c(=O)c(C(=O)O)cn(C4CC4)c3c2F)C[C@H](C)N1 | -3.87% (inactive) |  |
| COc1ccc(S(=O)(=O)Nc2nnc(CC(C)C)s2)cc1 | -1.31% (inactive) and -1.74% (inactive) |  |
| Cc1c(C(=O)NCCO)[n+](=O)c2ccccc2n1[O-] | -3.05% (inactive) |  |
| COc1ccccc1OCC(O)COC(N)=O (centres undefined) | 0.101% (inactive) |  |
| CC1(C)S[C@@H]2[C@H](NC(=O)C(C(=O)O)c3ccccc3)C(=O)N2[C@H]1C(=O)O (some centres undefined) | 0.938% (inactive) |  |
